# An excerpt weighted towards active compounds, which were near 4.7% of everything screened.
# DRV1 agonist: agonists of human resolvin D1 receptor DRV1 (GPR32). O75388. CHO-K1 GPR32 beta-arrestin PathHunter luminescence, 90 min; zero percent set by DMSO-only wells. activation, % at 76.9 µM. hit rate 2.5% among 48,000;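 active = activation of at least 60% and not above a set upper limit, about 1 call in 100 departs from these limits; inconclusive = activation of 40% to 60%, or above that upper limit; inactive = activation under 40%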
# Target sequence (O75388 whole entry, looked up): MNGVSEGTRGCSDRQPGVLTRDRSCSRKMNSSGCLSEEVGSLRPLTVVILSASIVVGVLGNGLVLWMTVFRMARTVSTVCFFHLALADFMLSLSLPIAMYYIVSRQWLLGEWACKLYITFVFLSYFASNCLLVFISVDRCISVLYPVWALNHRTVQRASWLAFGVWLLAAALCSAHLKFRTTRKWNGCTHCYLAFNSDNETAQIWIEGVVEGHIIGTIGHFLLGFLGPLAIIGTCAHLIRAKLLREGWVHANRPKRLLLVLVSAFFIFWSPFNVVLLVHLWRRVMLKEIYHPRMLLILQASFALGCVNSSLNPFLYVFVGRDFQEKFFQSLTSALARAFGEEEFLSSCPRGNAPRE
#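 GPR32 activation in stably transfected CHO-K1 cells, detected as beta-arrestin recruitment by enzyme-fragment complementation. Compound exposure: 90 min, 37 °C.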
# NTMT1 inh: NTMT1 methyltransferase inhibition. hit rate 2.5% among 59,000. NTMT1 MTase-Glo SAH luminescence, purified enzyme. Potency, µM (highest dose often 114 µM), actives largely listed as inhibitors. AID 1645870. Q9BV86; note: nearly all actives have a fitted effect of over 65% in size
# Target sequence (Q9BV86 whole entry, looked up): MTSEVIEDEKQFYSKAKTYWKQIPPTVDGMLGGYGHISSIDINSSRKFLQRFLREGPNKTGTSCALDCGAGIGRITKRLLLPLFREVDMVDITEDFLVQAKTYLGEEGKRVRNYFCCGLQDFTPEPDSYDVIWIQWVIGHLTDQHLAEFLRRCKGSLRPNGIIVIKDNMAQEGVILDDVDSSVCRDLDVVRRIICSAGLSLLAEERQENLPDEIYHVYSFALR
# FH mod: Identification of activators of human fumarate hydratase by quantitative high-throughput screening. FH coupled MDH/diaphorase resazurin fluorescence, 15 min. Potency, µM (doses to about 79.9 µM), usual class: inhibitors. hit rate 0.22% among 54,000. AID 1347055, 2019; note: the screen sought activators but most active calls are inhibition curves; nearly all actives have a fitted effect of over 45% in size
# HTT prom inh: inhibitors of huntingtin promoter activity. HEK293 HTT promoter firefly luciferase reporter, 24 h. Potency, µM (doses to about 57.5 µM), hits mostly inhibitors. hit rate 0.93% among 48,000; note: nearly all actives have a fitted effect of over 50% in size
#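 Firefly luciferase signal from promoter-reporter HEK293 cells was scaled between vehicle (0%) and zero RLU (-100%). Compounds were tested at final concentrations of up to 57.5 uM over 24 h at 37 degrees C. PTC124 at 50 uM final served as control inhibitor.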
# HTT-AS act: activators of huntingtin-antisense promoter activity; hit rate 0.24% among 48,000; HEK293 HTT-AS promoter firefly luciferase reporter, 24 h; response scale: percent change from vehicle, -100% = no light; Potency, µM (doses to about 57.5 µM), most hits filed as activators; note: nearly all actives have a fitted effect of over 55% in size
#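 Firefly luciferase signal from promoter-reporter HEK293 cells was scaled between vehicle (0%) and zero RLU (-100%). Compounds were tested at final concentrations of up to 57.5 uM over 24 h at 37 degrees C. PTC124 at 50 uM final served as control inhibitor.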
# A number is an active result; - = inactive; ? = inconclusive; . = no result shown; ! = not active in a repeat; [ ] = dose if it differs, or a comment. Unless noted, calls come from the whole dose curve; as a rule, active = well fitted curve in the direction sought with a large enough effect; inconclusive = small, poorly fitted or top-dose-only effect, or another doubt; inactive = no such curve, though single readings can be large; an effect the other way counts as inactive or inconclusive.
SMILES,DRV1 agonist,NTMT1 inh,FH mod,HTT prom inh,HTT-AS act
CC(=O)O[C@@]12CO[C@@H]1C[C@H](O)[C@@]1(C)C(=O)[C@H](O)C3=C(C)[C@@H](O)C[C@@](O)([C@@H](OC(=O)c4ccccc4)[C@H]21)C3(C)C,.,-,.,.,.
Cc1c(N)nc([C@H](CC(N)=O)NC[C@@H](N)C(N)=O)nc1C(=O)N[C@H](C(=O)N[C@@H](C)[C@H](O)[C@@H](C)C(=O)N[C@@H](C(=O)NCCc1nc(-c2nc(C(=O)NCCC[S+](C)C)cs2)cs1)[C@@H](C)O)C(O[C@H]1O[C@H](CO)[C@H](O)[C@@H](O)[C@@H]1O[C@H]1O[C@H](CO)[C@@H](O)[C@H](OC(N)=O)[C@H]1O)c1cnc[nH]1 (stereo not given in full),.,-,-,-,-
O=C(O)C(=O)c1cn(Cc2ccccc2)c2ccc(-c3ccc(OC(F)(F)F)cc3)cc12,.,40µM!,-,-,-
C[C@]12Cc3nonc3C[C@@H]1CC[C@@H]1[C@@H]2CC[C@@]2(C)[C@H]1CC[C@]2(C)O,65,-,-,-,-
C=CC[C@]1(O)CC[C@H]2[C@@H]3CCC4=CC(=O)CCC4=C3C=C[C@@]21C,-,22µM,-,-,-
COC(=O)C12C(=O)C(C)(O)C(=O)C1(C)C(C)=CC1C3(C=O)CCC(OC(C)=O)C(C)(C)C3CCC12C (stereo not given),.,-,-,.,.
Cc1ccc(Cn2cccc(C(=O)Nc3nnc(C)s3)c2=O)cc1,-,-,-,-,-
C[C@]12CC[C@H]3[C@@H](CCC4=CC(=O)CC[C@@H]43)[C@@H]1CC[C@@H]2OC(=O)CCc1ccco1,119,25µM,-,-,-
CCN(CC)C(=O)[C@@H]1C=C2c3cccc4[nH]cc(c34)C[C@H]2N(C)C1,-,56µM,-,-,-
C=CCC1=C(C)C(OC(=O)C2C(C=C(C)C)C2(C)C)CC1=O (stereo not given),74,?,-,-,-
CC[C@H]1C2CC3[C@@H]4N(C)c5ccccc5[C@]45C[C@@H]([C@H]2[C@H]5O)N3[C@@H]1O,.,-,-,.,.
CC(C)[N+](C)(CCC(C(N)=O)(c1ccccc1)c1ccccc1)C(C)C,-,40µM,-,-,-
O=c1c2ccccc2nc(/C=C/c2cccc3ccccc23)n1-c1ccccc1Cl,-,-,-,28µM,-
CC[N+]1(CC)CCC(OC(=O)C(O)(c2ccccc2)c2ccccc2)C1 (stereo not given),-,-,-,-,-
C[N+](C)(C)CCOC(=O)C(O)(c1ccccc1)c1ccccc1,-,16µM,-,-,-
Nc1ccc(N=Nc2ccccc2)cc1,-,126µM,?,?,-
NC(=O)CI,-,.,25µM,.,.
C[N+](C)(C)CCOC(=O)CBr,-,.,-,.,.
O=C(c1ccc2c(c1)N(Cc1c(F)cccc1Cl)C(=O)c1ccccc1S2)N1CCC2(CC1)OCCO2,-,-,-,-,-
CC(=O)O[C@H]1C[C@@H](OC(C)=O)C(C)(C)C2C[C@@H](O)[C@]3(C)C(CC[C@@]4(C)[C@H](C5=CC(=O)OC5O)C[C@H]5O[C@]543)[C@]21C (stereo not given in full),.,-,-,.,.
C[C@]12CCC(=O)C=C1CC[C@@H]1[C@H]3CC[C@](C)(O)[C@@]3(C)CC[C@@H]12,106,?,-,?,-
O=C(Nc1ccc(OC(F)(F)F)cc1)c1cccn(Cc2ccccc2Cl)c1=O,-,-,-,?,-
NCCc1cc(O)c(O)cc1O,-,28µM,-,-,-
CCOC(=O)CC(SP(=S)(OC)OC)C(=O)OCC (stereo not given),-,32µM!,-,-,-
CC(C)[C@H]1OC(=O)[C@H](Cc2ccccc2)N(C)C(=O)[C@@H](C(C)C)OC(=O)[C@H](Cc2ccccc2)N(C)C(=O)[C@@H](C(C)C)OC(=O)[C@H](Cc2ccccc2)N(C)C1=O,.,-[12.6 µM],-,.,.
SMILES,DRV1 agonist,NTMT1 inh,FH mod,HTT prom inh,HTT-AS act
CCc1ccc(-n2nc(C)c3c2NC(=O)CSC3c2ccc(OC)cc2OC)cc1 (stereo not given),-,-,-,22µM,-
NC(Cc1cc(O)c(O)cc1O)C(=O)O (stereo not given),-,.,?,.,.
O=P1(N(CCCl)CCCl)NCCCO1 (stereo not given),-,35µM!,-,-,-
O=S(=O)(O)C(F)(F)C(F)(F)C(F)(F)C(F)(F)C(F)(F)C(F)(F)C(F)(F)C(F)(F)F,?,22µM,?,-,-
CC(N)Cc1c[nH]c2ccccc12 (stereo not given),.,-,-,.,.
Nc1c(C(=O)Nc2ccc(Cl)cc2)sc2nc3c(cc12)N1CCC3CC1,77,?,-,?,-
CC(=O)N1N=C(c2ccc(N)cc2)c2cc3c(cc2C[C@H]1C)OCO3,.,-,-,.,.
C[C@]12CC[C@@H]3[C@@H](CCC4=CC(=O)CC[C@@H]43)[C@@H]1CC[C@@H]2OC(=O)CCc1ccccc1,.,-,-,-,-
CCN(CC)C(C)C(=O)c1ccccc1 (stereo not given),-,-,-,-,-
C[C@H]1O[C@@H](n2cnc3c(N)ncnc32)C[C@@H]1O,.,-,-,.,.
CC(=O)[O][Hg][c]1ccccc1,?,2.8µM,-,?,-
C[C@@H]1CC[C@H]2[C@@H](C)C(=O)O[C@@H]3O[C@@]4(C)CC[C@H]1[C@]32OO4,.,-,-,-,-
CN(C)[C@@H]1C(=O)C(C(N)=O)=C(O)[C@@]2(O)C(=O)C3=C(O)c4c(O)cccc4[C@@](C)(O)[C@H]3[C@H](O)[C@@H]12,.,79µM,-,-,-
FC(F)(F)c1cccc(C2=CCN(CCc3ccc4ccccc4c3)CC2)c1,100,-,-,-,-
CC1=C[C@H]2O[C@@H]3C[C@H]4OC(=O)/C=C/C=C/C(=O)OCC/C(C)=C/C(=O)OC[C@@]2(CC1)[C@]4(C)[C@]31CO1,.,-,-,.,.
CC(=O)OC[C@]12C[C@H](O)C(C)=C[C@H]1O[C@@H]1[C@H](O)[C@@H](OC(C)=O)[C@@]2(C)[C@]12CO2,.,-,-,.,.
CC(=O)OC[C@H]1O[C@@H]([S-])[C@H](OC(C)=O)[C@@H](OC(C)=O)[C@@H]1OC(C)=O.CC[PH+](CC)CC.[Au],.,10µM,.,.,.
c1ccc(CN2CCNCC2)cc1,-,100µM,-,-,-
CC(C)(C)NC[C@H](O)c1ccc(O)cc1Cl,-,-,-,-,-
Cc1[nH]nc2ccc(-c3cncc(OC[C@@H](N)Cc4c[nH]c5ccccc45)c3)cc12,.,40µM!,-,?,-
CCOC(=O)c1ccc(-c2ccc(OC(=O)N(C)Cc3cccc(-c4ccncc4)c3)cc2)cc1,.,-,-,.,.
CC[n+]1c(-c2ccccc2)c2cc(N)ccc2c2ccc(N)cc21,-,28µM,-,-,-
